{"source": "PubChem BioAssay (NCATS)", "note": "Several values for one entry are separate records, joined by “and”; a condition that tells them apart may be missing. Equal entries are not always repeated. Results filed as inconclusive are left out. Values without a mark were called inactive. Activity calls are given as the source filed them. Unless noted, calls follow the shape of the dose curve; as a rule, active = well fitted inhibition curve with a large enough effect; inconclusive = small, poorly fitted or top-dose-only effect; inactive = flat fitted curve, though single readings scatter. % is scaled to controls: 0 for no effect and ±100 for the full control effect.", "data": [{"target": "Retinoic acid receptor RXR-alpha (Homo sapiens) (UniProt P19793)", "sequence (P19793 whole entry, looked up)": "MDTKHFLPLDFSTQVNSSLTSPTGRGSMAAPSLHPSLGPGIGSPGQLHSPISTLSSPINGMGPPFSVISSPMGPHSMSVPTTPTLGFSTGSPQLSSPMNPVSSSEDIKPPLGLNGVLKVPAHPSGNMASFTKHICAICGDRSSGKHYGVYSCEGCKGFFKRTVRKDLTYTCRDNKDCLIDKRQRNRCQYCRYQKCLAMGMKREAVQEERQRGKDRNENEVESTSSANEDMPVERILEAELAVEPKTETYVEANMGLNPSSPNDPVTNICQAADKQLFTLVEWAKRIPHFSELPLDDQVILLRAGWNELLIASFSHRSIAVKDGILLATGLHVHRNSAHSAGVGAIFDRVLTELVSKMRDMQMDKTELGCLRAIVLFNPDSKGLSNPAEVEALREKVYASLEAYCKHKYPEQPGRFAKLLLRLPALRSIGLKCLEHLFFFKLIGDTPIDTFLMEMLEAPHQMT", "experiment": "qHTS assay for small molecule antagonists of retinoid X receptor alpha signaling (AID 588546; active = well fitted inhibition curve with a large enough effect in the signal ratio, with a control signal flat, not every such curve was filed as active; the % refers to the signal ratio)", "conditions": "HEK293T RXRa-UAS-bla, beta-lactamase ratio, antagonist mode", "procedure,_shortened": "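Beta-lactamase reporter inhibition, read as CCF4 fluorescence ratio (ex 405, em 460/530 nm) after 2 h at RT. HEK293T UAS-bla cells, 2500/well, were stimulated with 9-cis-RA at 500 or 100 nM final alongside test compound for 18 h at 37 C.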", "values": [{"smiles": "[O-][N+](=Nc1ccccc1)c1ccccc1", "max response": "1.34%"}, {"smiles": "Oc1ccc(/C=C/c2cc(O)cc(O)c2)cc1", "max response": "-15.1%"}, {"smiles": "CCCCC", "max response": "3.28%"}, {"smiles": "CCOC(C)OCC", "max response": "-3.17%"}, {"smiles": "C[C@H](CCC(=O)O)[C@H]1CC[C@H]2[C@@H]3[C@H](O)C[C@@H]4C[C@H](O)CC[C@]4(C)[C@H]3C[C@H](O)[C@]12C", "max response": "-12.8%"}, {"smiles": "O=c1n(CC2CO2)c(=O)n(CC2CO2)c(=O)n1CC1CO1", "note": "(configuration not stated)", "max response": "-59.1%"}, {"smiles": "CCCCC(CC)COS(=O)(=O)O", "note": "(configuration not stated)", "max response": "7.69%"}, {"smiles": "COC(=O)c1ccccc1O", "max response": "-1.72% and -1.77%"}, {"smiles": "CN(CCO)CC(O)Cn1cnc2c1c(=O)n(C)c(=O)n2C", "note": "(configuration not stated) (tested in a mixture with another compound)", "max response": "-3.95%"}, {"smiles": "ClC(Cl)Cl", "max response": "6.91%"}, {"smiles": "CC/C=C\\C/C=C\\C/C=C\\CCCCCCCC(=O)O", "max response": "-8.86%"}, {"smiles": "C=C(C)C1CC=C(C)CC1", "note": "(configuration not stated)", "max response": "2.38% and 15.2%"}]}, {"target": "Thyroid hormone receptor beta (Homo sapiens) (UniProt P10828)", "sequence (P10828 whole entry, looked up)": "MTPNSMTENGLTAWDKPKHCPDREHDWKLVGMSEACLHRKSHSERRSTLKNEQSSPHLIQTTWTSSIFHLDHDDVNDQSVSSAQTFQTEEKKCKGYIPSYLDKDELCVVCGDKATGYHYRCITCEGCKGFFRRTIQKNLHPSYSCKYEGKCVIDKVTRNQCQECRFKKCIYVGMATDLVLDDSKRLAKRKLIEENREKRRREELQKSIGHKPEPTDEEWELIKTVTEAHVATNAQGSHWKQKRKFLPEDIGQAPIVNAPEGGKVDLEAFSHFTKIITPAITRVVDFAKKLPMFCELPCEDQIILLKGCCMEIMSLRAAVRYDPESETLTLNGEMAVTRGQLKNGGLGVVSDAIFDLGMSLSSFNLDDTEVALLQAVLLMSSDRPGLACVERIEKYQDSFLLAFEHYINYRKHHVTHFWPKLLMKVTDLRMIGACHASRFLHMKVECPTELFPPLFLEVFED", "experiment": "qHTS assay for small molecule antagonists of thyroid hormone receptor beta signaling (AID 588547; active = well fitted inhibition curve with a large enough effect in the signal ratio, with a control signal flat, not every such curve was filed as active; the % refers to the signal ratio;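 also: cells stimulated with 0.4 nM T3 agonist during compound exposure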)", "conditions": "TR-UAS-bla HEK293, beta-lactamase ratio, antagonist mode, 18 h", "procedure,_shortened": "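Inhibition of T3-driven (0.4nM final) beta-lactamase reporter activity was measured over 0.59 nM to 92 uM compound after 18 h at 37 C. The cells were GripTite HEK293 TR-UAS-bla in charcoal/dextran-stripped serum, with CCF4 ratio read-out and IC50 from Hill fits.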", "values": [{"smiles": "[O-][N+](=Nc1ccccc1)c1ccccc1", "activity change % (negative = inhibition)": "7.57%"}, {"smiles": "Oc1ccc(/C=C/c2cc(O)cc(O)c2)cc1", "activity change % (negative = inhibition)": "0.49% and -24.4%"}, {"smiles": "C[C@H](CCC(=O)O)[C@H]1CC[C@H]2[C@@H]3[C@H](O)C[C@@H]4C[C@H](O)CC[C@]4(C)[C@H]3C[C@H](O)[C@]12C", "activity change % (negative = inhibition)": "5.64%"}, {"smiles": "O=c1n(CC2CO2)c(=O)n(CC2CO2)c(=O)n1CC1CO1", "note": "(configuration not stated)", "activity change % (negative = inhibition)": "-18.3% and -20.3%"}, {"smiles": "CCCCC(CC)COS(=O)(=O)O", "note": "(configuration not stated)", "activity change % (negative = inhibition)": "9.71%"}, {"smiles": "COC(=O)c1ccccc1O", "activity change % (negative = inhibition)": "-3.85%"}, {"smiles": "CN(CCO)CC(O)Cn1cnc2c1c(=O)n(C)c(=O)n2C", "note": "(configuration not stated) (tested in a mixture with another compound)", "activity change % (negative = inhibition)": "12.1%"}, {"smiles": "ClC(Cl)Cl", "activity change % (negative = inhibition)": "-7.48%"}]}, {"target": "Voltage-gated inwardly rectifying potassium channel KCNH2 (Homo sapiens) (UniProt Q12809)", "sequence (Q12809 whole entry, looked up)": "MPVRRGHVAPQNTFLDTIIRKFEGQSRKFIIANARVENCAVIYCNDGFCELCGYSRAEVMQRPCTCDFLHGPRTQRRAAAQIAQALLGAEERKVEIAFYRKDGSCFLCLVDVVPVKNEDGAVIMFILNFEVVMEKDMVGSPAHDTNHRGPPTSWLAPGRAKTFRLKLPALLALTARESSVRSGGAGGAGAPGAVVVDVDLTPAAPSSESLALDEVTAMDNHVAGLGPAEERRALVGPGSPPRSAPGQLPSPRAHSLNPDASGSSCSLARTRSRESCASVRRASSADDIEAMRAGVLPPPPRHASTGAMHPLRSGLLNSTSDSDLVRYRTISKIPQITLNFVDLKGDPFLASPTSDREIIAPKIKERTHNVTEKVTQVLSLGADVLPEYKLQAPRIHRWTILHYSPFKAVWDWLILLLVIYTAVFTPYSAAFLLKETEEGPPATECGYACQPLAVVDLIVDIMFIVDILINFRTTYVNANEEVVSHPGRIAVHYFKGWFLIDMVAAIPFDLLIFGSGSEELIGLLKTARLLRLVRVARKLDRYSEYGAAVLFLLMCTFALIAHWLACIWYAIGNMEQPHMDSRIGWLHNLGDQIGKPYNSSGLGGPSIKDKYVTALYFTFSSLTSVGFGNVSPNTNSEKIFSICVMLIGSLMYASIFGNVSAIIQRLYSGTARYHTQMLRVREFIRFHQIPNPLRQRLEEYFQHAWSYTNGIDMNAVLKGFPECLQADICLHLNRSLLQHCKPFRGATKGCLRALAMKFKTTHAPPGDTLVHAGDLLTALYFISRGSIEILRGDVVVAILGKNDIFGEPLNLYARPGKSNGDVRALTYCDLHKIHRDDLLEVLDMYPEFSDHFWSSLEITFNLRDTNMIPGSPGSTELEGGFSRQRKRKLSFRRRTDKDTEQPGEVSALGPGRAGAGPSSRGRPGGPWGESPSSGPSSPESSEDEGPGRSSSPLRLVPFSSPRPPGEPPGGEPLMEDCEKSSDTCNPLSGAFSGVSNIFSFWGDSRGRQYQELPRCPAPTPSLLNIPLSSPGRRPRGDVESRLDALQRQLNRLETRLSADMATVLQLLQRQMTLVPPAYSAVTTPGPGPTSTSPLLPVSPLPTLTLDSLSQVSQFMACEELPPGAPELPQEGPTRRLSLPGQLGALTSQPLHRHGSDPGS", "experiment": "qHTS Assay for Small Molecule Inhibitors of the Human hERG Channel Activity (AID 588834);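 also: lower thallium flux fluorescence means stronger hERG block; nearly all actives have a fitted effect of over 50% in size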; also: potency is read from the fitted curve at half-maximal effect; as to activity change, negative = inhibition: top concentration of the series differs between compounds", "conditions": "U2OS BacMam hERG, FluxOR thallium flux fluorescence; series mostly up to 46.1 µM; activity change, negative = inhibition: at the top concentration", "procedure,_shortened": "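Cells were infected with hERG-BacMam virus for 4 hrs at room temperature, grown overnight, then seeded at 2000/well. After dye loading and roughly 10 min compound treatment, thallium influx was triggered and fluorescence recorded.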", "values": [{"smiles": "CC(=NCc1ccccc1)c1ccccc1O", "activity change, negative = inhibition": "17.8%"}, {"smiles": "N[C@@H](Cc1cc(I)c(Oc2ccc(O)c(I)c2)c(I)c1)C(=O)O", "activity change, negative = inhibition": "-6.78%"}, {"smiles": "CC(C)N1CCN(c2ccc(OC[C@H]3CO[C@](Cn4cncn4)(c4ccc(Cl)cc4Cl)O3)cc2)CC1", "Potency": "8.91 µM (active)"}, {"smiles": "Cc1cccc(C)c1Nc1ncccc1C(=O)O", "activity change, negative = inhibition": "-14.1%"}, {"smiles": "CO[C@H]1C=CO[C@@]2(C)Oc3c(C)c(O)c4c(O)c(cc(O)c4c3C2=O)NC(=O)/C(C)=C\\C=C/[C@H](C)[C@H](O)[C@@H](C)[C@@H](O)[C@@H](C)[C@H](OC(C)=O)[C@@H]1C", "activity change, negative = inhibition": "13.9%"}, {"smiles": "Oc1ccc(/C=C/c2cc(O)cc(O)c2)cc1", "Potency": "inactive"}, {"smiles": "CCCCC/C=C\\CCC(=O)N[C@H]1[C@H](Oc2c3cc4cc2Oc2ccc(cc2Cl)[C@@H](O[C@@H]2O[C@H](CO)[C@@H](O)[C@H](O)[C@H]2NC(C)=O)[C@@H]2NC(=O)[C@H](NC(=O)[C@@H]4NC(=O)[C@H]4NC(=O)[C@@H](Cc5ccc(c(Cl)c5)O3)NC(=O)[C@H](N)c3ccc(O)c(c3)Oc3cc(O)cc4c3)c3ccc(O)c(c3)-c3c(O[C@H]4O[C@H](CO)[C@@H](O)[C@H](O)[C@@H]4O)cc(O)cc3[C@@H](C(=O)O)NC2=O)O[C@H](CO)[C@@H](O)[C@@H]1O", "activity change, negative = inhibition": "3.68% [at 20.6 µM]"}, {"smiles": "CCCCC", "Potency": "inactive"}, {"smiles": "C[C@H](CCC(=O)O)[C@H]1CC[C@H]2[C@@H]3CC[C@@H]4C[C@H](O)CC[C@]4(C)[C@H]3C[C@H](O)[C@]12C", "Potency": "inactive"}, {"smiles": "NC[C@H]1O[C@H](O[C@H]2[C@H](O)[C@@H](O[C@H]3O[C@H](CO)[C@@H](O)[C@H](N)[C@H]3O)[C@H](N)C[C@@H]2N)[C@H](N)C[C@@H]1O", "activity change, negative = inhibition": "0.829% [at 20.6 µM]"}, {"smiles": "CCOC(C)OCC", "Potency": "inactive"}, {"smiles": "C[C@H](CCC(=O)O)[C@H]1CC[C@H]2[C@@H]3[C@H](O)C[C@@H]4C[C@H](O)CC[C@]4(C)[C@H]3C[C@H](O)[C@]12C", "Potency": "inactive"}, {"smiles": "CC(C)=CCC/C(C)=C/CC/C(C)=C/CC/C(C)=C/CC1=C(C)C(=O)c2ccccc2C1=O", "activity change, negative = inhibition": "-1.6%"}, {"smiles": "O=c1n(CC2CO2)c(=O)n(CC2CO2)c(=O)n1CC1CO1", "note": "(configuration not stated)", "Potency": "inactive"}, {"smiles": "CC(CN1c2ccccc2Sc2cccnc21)N(C)C", "note": "(configuration not stated)", "Potency": "0.891 µM (active)"}, {"smiles": "CCCCC(CC)COS(=O)(=O)O", "note": "(configuration not stated)", "activity change, negative = inhibition": "5.84%"}, {"smiles": "CN[C@@H]1[C@H](O[C@H]2[C@H](O[C@H]3[C@H](O)[C@@H](O)[C@H](N=C(N)N)[C@@H](O)[C@@H]3N=C(N)N)O[C@@H](C)[C@]2(O)CO)O[C@@H](CO)[C@H](O)[C@H]1O", "activity change, negative = inhibition": "17.2%"}]}]}
